Hits are enriched below; roughly 4.7% of the tested compounds scored in any of these assays.
ATG4B inh: ATG4B protease inhibitors, primary screen, biochemical, fluorescence, uHTS; actives 0.51% (n = 340,000); Cysteine protease ATG4B (Homo sapiens), Q9Y4P1; ATG4B cleavage of LC3-PLA2, NBD-HPC fluorescence, 1 h; inhibition, % at 8.33 µM; in the data active means inhibition above about 40%
Target sequence (Q9Y4P1 whole entry, looked up): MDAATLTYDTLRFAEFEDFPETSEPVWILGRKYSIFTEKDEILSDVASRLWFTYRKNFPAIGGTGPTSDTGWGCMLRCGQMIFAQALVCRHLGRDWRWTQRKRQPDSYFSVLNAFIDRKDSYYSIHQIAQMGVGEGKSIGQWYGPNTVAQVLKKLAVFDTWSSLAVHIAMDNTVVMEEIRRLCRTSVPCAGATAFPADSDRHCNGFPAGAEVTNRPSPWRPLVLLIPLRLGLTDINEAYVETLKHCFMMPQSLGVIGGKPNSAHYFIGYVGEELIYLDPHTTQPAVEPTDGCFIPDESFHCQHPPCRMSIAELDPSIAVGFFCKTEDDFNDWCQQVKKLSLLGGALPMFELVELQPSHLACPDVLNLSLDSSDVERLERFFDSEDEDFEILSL
PfHsp90 yeast 2: growth inhibition of PfHsp90-expressing yeast, primary screen, antimalarial PfHsp90 inhibitor project, S. cerevisiae, BacTiter-Glo luminescence, single point, set 2 | BacTiter-Glo ATP, 48 h; yeast lacking PDR1 and PDR3 efflux regulators | inhibition, % at 9.4 µM | actives 0.32% (n = 310,000);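 active means every replicate shows inhibition above about 80%, whatever the replicate mean, limit read from the data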;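 further: 0% = DMSO neutral controls and 100% = 20 µM radicicol positive controls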
tim10-1 inh: growth inhibitors of tim10-1 mutant yeast, primary screen, luminescence, uHTS. S. cerevisiae tim10-1 ts strain growth, BacTiter-Glo, 24 h. inhibition, % at 20 µM. actives 2.2% (n = 330,000);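 active means inhibition of at least 40%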;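 further: mutant grown at 25 °C; 0% = DMSO wells with yeast and 100% = wells holding no yeast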
tim23-1 inh: growth inhibitors of tim23-1 mutant yeast, primary screen, luminescence, uHTS; S. cerevisiae tim23-1 growth, BacTiter-Glo luminescence, 24 h; inhibition, % at 20 µM; actives 1.3% (n = 330,000); AID 463212, 2010;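 active means growth inhibition of the mutant yeast at or above 50%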;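 further: temperature-sensitive mutant grown at 25 °C; plate controls were DMSO-treated mutant yeast for no effect and medium wells lacking yeast for full effect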
TIM10 inh: growth inhibitors of isogenic TIM10 control yeast, primary screen, counter-screen for tim10-1 yeast inhibitor project, luminescence, uHTS; actives 1.4% (n = 330,000); inhibition, % at 10 µM; AID 463195, 2010; S. cerevisiae TIM10 strain growth, BacTiter-Glo luminescence, 24 h;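 active means inhibition of 40% or more at the single tested concentration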;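 further: wild-type TIM10 isogenic control strain grown at permissive 25 °C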
SKKanGAS inh: S. pyogenes SKKanGAS growth inhibitors in kanamycin, primary screen, streptokinase expression inhibitor project, SKKanGAS strain, BacTiter-Glo luminescence. actives 1.3% (n = 300,000). AID 1662, 2009. inhibition, % at 7.5 µM. 6 h;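 active means mean replicate score, as percent of positive control median, at least 50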;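 further: strain carries kanamycin resistance gene driven by streptokinase promoter and grows in 40 µg/ml kanamycin; loss of luminescence reflects streptokinase promoter inhibition or plain growth inhibition; 0% = median of DMSO wells and 100% = positive control at its reference dose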
tim10-1 confirm: growth inhibitors of tim10-1 mutant yeast, confirmation, single concentration, luminescence, S. cerevisiae. S. cerevisiae tim10-1 ts strain growth, BacTiter-Glo, 24 h. actives 56% (n = 7,400). AID 463213, 2010. shares compounds with tim10-1 inh. inhibition, % at 20 µM;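 active means inhibition of yeast growth at or above a set limit in either of two repeat tests at 20 µM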;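 further: tim10-1 mutant grown at permissive 25 °C to find synthetic lethal compounds; 0% = DMSO yeast wells and 100% = medium wells without yeast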
TIM10 conf: growth inhibitors of wild-type TIM10 yeast, confirmation, counter-screen for tim10-1 synthetic lethality project, single concentration, luminescence, S. cerevisiae; inhibition, % at 10 µM; S. cerevisiae tim10 strain growth, BacTiter-Glo luminescence, 24 h; shares compounds with TIM10 inh; actives 63% (n = 4,600);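 active means inhibition of yeast growth at or above a set limit in either of two replicates at 10 µM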;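 further: this counterscreen used the strain with wild-type TIM10; 0% = yeast with DMSO and 100% = medium wells lacking yeast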
tim23-1 conf: tim23-1 mutant yeast growth inhibitors, confirmation, luminescence, single concentration | inhibition, % at 20 µM | actives 83% (n = 4,400) | S. cerevisiae tim23-1 growth, BacTiter-Glo luminescence, 24 h | shares compounds with tim23-1 inh;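 active means inhibition above about 39% in either of two replicate wells at 20 µM, limit read from the data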;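 further: temperature-sensitive tim23-1 mutant grown at 25 °C; 0% = DMSO wells with yeast and 100% = medium wells without yeast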
Numbers without * were called inactive; · = not tested or not shown.

SMILES | ATG4B inh | PfHsp90 yeast 2 | tim10-1 inh | tim23-1 inh | TIM10 inh | SKKanGAS inh | tim10-1 confirm | TIM10 conf | tim23-1 conf
COc1cccc(NC(=O)CN(C2=NC3CS(=O)(=O)CC3S2)c2cccc(C)c2)c1 (stereo not given) | -20.6 | -6.7 | 5.6 | 9.4 | 3.3 | -5.8 | · | · | ·
Cc1ccc(N2CCN(CCCN3C(=O)C4CCCN4C3=O)CC2)cc1 (stereo not given) | 1.0 | 1.9 | -9.0 | -1.0 | 2.2 | -0.2 | · | · | ·
CCOc1ccc(C(=O)N/N=C/c2ccc(-c3ccc(S(=O)(=O)Nc4ncccn4)cc3)o2)cc1 | -7.3 | -6.6 | 12.4 | 2.2 | 22.1 | 8.0 | · | · | ·
COc1ccc(-c2cc(C(=O)N3CCN(c4ccccc4OC)CC3)no2)cc1OC | -14.5 | -25.3 | 15.2 | 22.5 | 22.8 | -0.2 | · | · | ·
COc1ccccc1C/C(N)=N/OC(=O)COc1cccc2ccccc12 | 4.1 | · | 58.2* | 65.2* | 74.2* | -11.2 | 63.5* | 62.3* | 73.2*
CN(C)/C=C/C(=O)c1ccc(Br)s1 | -28.0 | -30.5 | 7.2 | 27.6 | -13.2 | 4.1 | · | · | ·
CCCCCCCCNC(=O)/C(C#N)=C/c1ccccc1[N+](=O)[O-] | 16.4 | 110.4* | 50.4* | 83.3* | 63.9* | 13.5 | 23.4 | 69.8* | 46.9*
COc1ccc(N2CCN(C(=O)C3CCCO3)CC2)cc1 (stereo not given) | 19.4 | 8.8 | -11.2 | 5.4 | -12.6 | 0.2 | · | · | ·
Cc1ccc(C(C(=O)NC2CCCCC2)N(C(=O)Cc2c[nH]c3ccccc23)c2ccccc2C)o1 (stereo not given) | -1.6 | 3.9 | 22.8 | 13.9 | 7.9 | -8.0 | · | · | ·
N#C/C(=C/c1ccccc1[N+](=O)[O-])C(=O)NCc1ccco1 | 5.7 | 10.0 | 52.0* | 60.0* | 59.9* | 19.2 | 44.9* | -24.6 | 54.5*
O=C(NCC1CC1)c1ccc2c3n(nc2c1)-c1ccc(Cl)cc1CO3 | -15.0 | -19.5 | 47.7* | 67.4* | 53.8* | -8.5 | 34.7* | 57.4* | 53.5*
Cc1ccc(Cl)cc1NC1=C/C(=N\S(=O)(=O)c2cccs2)c2ccccc2C1=O | -1.4 | 11.2 | 71.2* | 51.6* | 73.6* | 95.0* | 65.6* | 68.6* | 64.7*
CCN(CC(=O)Nc1ccc2c(c1)OCO2)CC(=O)Nc1ccccc1C(F)(F)F | -7.8 | -14.7 | 14.5 | 30.1 | -10.0 | · | · | · | ·
CC(=O)OCC(=O)[C@@]1(O)[C@H](C)C[C@H]2[C@@H]3CCC4=CC(=O)C=C[C@]4(C)[C@@]3(F)[C@@H](O)C[C@@]21C | -2.4 | -8.3 | -22.3 | 3.0 | -0.4 | 2.8 | · | · | ·
CN1CCN(C(c2ccc(Cl)cc2)c2cc(Cl)c3cccnc3c2O)CC1 (stereo not given) | 1.4 | 105.8* | 40.2* | 58.6* | 3.4 | 101.0* | 24.5 | · | 71.2*
CC(C)Sc1nc(N)nc(-c2cccs2)c1C#N | 4.5 | -194.4 | 48.1* | 64.5* | 24.0 | 21.4 | 28.5 | · | 18.6
CN(CC(N)=O)S(=O)(=O)c1ccc(F)cc1 | 1.4 | · | 8.7 | 7.4 | 2.7 | 1.6 | · | · | ·
O=C(N/N=C\c1ccc([N+](=O)[O-])o1)C1COc2ccccc2O1 (stereo not given) | 7.0 | -24.7 | 56.9* | 57.0* | 30.5 | -5.5 | 49.4* | · | 41.7*
CCc1ccc(C(=O)NNc2cc(Cl)cc(Cl)c2)cc1 | 10.8 | 7.2 | -6.9 | 23.5 | 6.3 | 11.7 | · | · | ·
CCOc1cccc(NC(=O)/C(C#N)=C/c2cccnc2)c1 | -3.8 | -3.8 | 51.8* | 78.9* | 41.6* | -9.7 | 55.3* | 56.3* | 76.8*
CC(=O)Nc1ccc(/C=C(\C#N)C(=O)NC2CCCCC2)cc1 | -3.0 | 7.2 | 46.0* | 65.8* | 49.5* | -12.9 | 48.0* | 55.9* | 61.6*

Compound activity from PubChem.
